Compound activity (PubChem BioAssay)
Calb FLC – affects C. albicans growth with fluconazole; C. albicans CaCi-2 (fluconazole-resistant clinical isolate) + fluconazole, Alamar Blue growth, 48 h; growth inhibition, % (concentration not given with the values); 300,000 compounds, 0.57% hits;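 active = growth inhibition above about 58% in most replicates, limit read from the data, passing the limit was not always enough; inconclusive = exactly half the replicates above a set limit; inactive = most replicates below a set limit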;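 note: all wells also contain fluconazole at 8 µg/ml as a sub-toxic cotreatment; 0% = median of DMSO wells and 100% = median of geldanamycin control wells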
Beta cell apopt – beta cell apoptosis inhibition. 300,000 compounds, 0.8% hits. protection from apoptosis, % (no concentration beside the values). AID 435005. INS-1E cytokine-induced death, ATP luminescence, 48 h; percent of positive-control rescue, neutral wells zero;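 active = Every replicate reaches about 75%, or at least half do and their mean reaches it too, limit read from the data; inconclusive = At least half of replicates reach the limit but their mean does not; inactive = Under half of replicates reach the limit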;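 note: 0% = cytokine-treated negative control wells and 100% = positive control rescue; higher means more ATP so stronger rescue from cytokine killing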
Mdm2-MdmX inh – disrupts the human Mdm2-MdmX interaction; 330,000 compounds, 3% hits; O15151+Q00987; SaOS-2 split-luciferase Mdm2/MdmX complementation, luminescence; inhibition, % at 8 µM;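 active = inhibition of at least 50% at 8 µM in the primary screen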
CSC inhib – cancer stem cell inhibition; cancer stem cell-like cells viability, luminescence; inhibition, % at 7.5 µM; 300,000 compounds, 1.1% hits; AID 2717; in the data active = inhibition above about 75%; inconclusive = no clear call, values can overlap the other calls; tested in HMLE shEcad cells
MPTP inh – inhibitors of mitochondrial permeability transition pore | AID 602449 | 360,000 compounds, 1.4% hits | isolated mouse mitochondria, Ca2+ swelling absorbance, 30 min | inhibition, % at 10 µM;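 active = inhibition of 50% or more, scaled per plate between neutral and stimulator controls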;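 note: 0% = DMSO wells given calcium and 100% = 1 mM EGTA wells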
SKKanGAS inh – inhibitors of SKKanGAS S. pyogenes growth in kanamycin (SK-promoter or general growth effect); 300,000 compounds, 1.3% hits; inhibition, % at 7.5 µM; AID 1662; BacTiter-Glo, 6 h;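 active = mean replicate score, as percent of positive control median, at least 50; inconclusive = mean below 50 but one replicate at or above 50; inactive = mean and every replicate below 50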;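 note: strain carries kanamycin resistance gene driven by streptokinase promoter and grows in 40 µg/ml kanamycin; loss of luminescence reflects streptokinase promoter inhibition or plain growth inhibition; 0% = median of DMSO wells and 100% = positive control at its reference dose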
Mdm2-MdmX conf – human Mdm2/MdmX binding inhibition, confirmed | shares compounds with Mdm2-MdmX inh | luminescent assay | inhibition, % at 8 µM | 10,000 compounds, 55% hits | AID 489028; in the data active = inhibition above about 40%
Full FLuc ctr – counter-screen for Mdm2/MdmX inhibitors: full-length luciferase; 6,200 compounds, 77% hits; SaOS-2 full-length luciferase counterscreen, luminescence; shares compounds with Mdm2-MdmX inh; AID 504607; inhibition, % at 8 µM;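 active = mean inhibition at 8 µM reaching about 37%, which flags the compound as non-specific, limit read from the data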;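 note: p53-null SaOS-2 cells with luciferase driven by a doxycycline-inducible promoter; compound on cells about two nights before reading with doxycycline added after day one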
Active calls of the source: *; u = inconclusive; x = no result shown. The list is not random: actives were taken first. Their share in the collection is about 5.4%.

SMILES	Calb FLC	Beta cell apopt	Mdm2-MdmX inh	CSC inhib	MPTP inh	SKKanGAS inh	Mdm2-MdmX conf	Full FLuc ctr
Cc1ccc(C)c2c1cc(C)c1nnc(SCC(=O)N3CCCc4ccccc43)n12	37.3	x	29.3	-10.0	0.1	-6.3	x	x
COc1cc(C(=O)NCC(=O)N2CCN(S(=O)(=O)c3cc(C)ccc3C)CC2)cc(OC)c1OC	2.1	1.5	53.3*	30.7	-0.6	-2.7	52.5*	42.2*
Cc1ccc(-c2ccc(/C=C3\C(=O)ON=C3c3ccccc3)o2)c([N+](=O)[O-])c1	-8.3	92.3*	82.2*	5.0	-4.5	4.6	0.7	x
CCn1nc(C)cc1-c1nnc(Sc2ncc([N+](=O)[O-])s2)n1C	0.5	x	96.4*	x	-1.2	51.3*	97.0*	51.2*
COc1ccc(OC)c(/C=C/C(=O)c2ccc3c(c2)OCCO3)c1	-8.2	-14.6	76.2*	60.6	1.0	16.2	16.3	x
NC(=O)c1nsc(C(=O)N(c2ccccc2F)C(C(=O)NCc2ccccc2)c2ccc(O)cc2)c1N (configuration not stated)	1.3	7.1	52.2*	17.9	-0.4	6.4	65.8*	77.4*
CC(C)(C)c1nc2cc(Cl)c([N+](=O)[O-])cc2o1	60.8	2.0	24.0	x	2.7	3.8	x	x
COc1ccc(OC)c(C(=O)c2ccc(C(=O)Nc3ccc(NC(C)=O)cc3)cc2)c1	1.9	-1.8	74.5*	13.8	-0.5	2.2	28.6	x
O=c1[nH]c2ccc(Cl)cc2c(-c2ccccc2)c1SC(=S)N1CCOCC1	48.4	11.1	52.7*	-13.5	-5.4	84.0*	51.5*	44.8*
O=C(C1CCN(Cc2ccc(Cl)cc2)CC1)N1CCN(C(c2ccccc2)c2ccccc2)CC1	7.3	33.4	56.5*	64.2	1.1	10.6	25.1	x
Cc1ccc(NC(=O)c2ccc(NCCCN3CCOCC3)c([N+](=O)[O-])c2)cc1Cl	4.4	24.4	55.9*	50.6	-0.1	-1.1	37.2	69.1*
COc1ccc(-c2cc(-c3ccc(O)cc3)nc(N)c2C#N)cc1OC	14.6	-3.5	58.5*	12.3	-3.1	10.5	42.0*	100.4*
CCOc1ccccc1CNC(=O)C1CCN(c2nnc(C)c3c(C)n(-c4ccc(C)cc4)nc23)CC1	-4.0	59.3	99.8*	17.7	-0.9	-3.1	75.5*	5.2
Oc1c(Br)cc(Br)cc1/C=N/n1c(-c2ccccc2)n[nH]c1=S	12.2	-9.1	9.7	1.4	-1.6	3.3	x	x
COc1ccc(/C=C/C(=O)NC2CCCCCC2)cc1S(=O)(=O)N1CCOCC1	-5.5	-0.4	-27.5	23.6	1.5	-2.3	x	x
CCn1ncc(CN2CCCC(C(=O)Nc3cccc(-c4cc5ccccc5[nH]4)c3)C2)c1C (configuration not stated)	2.8	-1.8	58.5*	20.1	0.3	-1.4	12.4	x
COc1ccc(C(=O)Nn2c(SCC(=O)N3CCC(C)CC3)nc3ccccc3c2=O)cc1	u	15.8	58.7*	10.7	5.4	14.1	48.0*	141.8*
O=C(Nc1ccc(CSc2ccccc2)cc1)c1ccco1	x	-1.1	-61.9	30.4	1.3	-5.6	x	x
S=C1NCCOCCNC(=S)NCCOCCOCCN1	-25.4	2.3	-1.8	2.2	0.3	2.6	x	x
CCc1ccc(CC2S/C(=C(\C#N)C(C)=O)NC2=O)cc1 (configuration not stated)	0.7	x	61.1*	52.0	19.4	12.7	74.1*	70.3*
CCN1C(=NCc2cc(OC)c(OC)c(OC)c2)N[C@@H](c2ccccc2)C(C(=O)OC)=C1C	x	-6.2	20.1	-7.9	0.6	x	x	x
COC(=O)c1c(NC(=O)Cc2cccs2)sc(C(=O)NC2CCCCC2)c1C	-0.1	-1.5	54.7*	-3.6	0.4	4.0	0.9	x
CS(=O)(=O)N1CCCC(C(=O)NCc2ccco2)C1 (configuration not stated)	18.8	-4.3	11.5	5.1	0.9	5.3	x	x
C=CCc1cccc(/C=N/NC(=O)CCC(=O)Nc2ccc(C)cc2)c1O	-22.2	90.4*	65.1*	9.2	1.9	6.6	65.2*	52.2*
O=C(CNc1cccc(C(F)(F)F)c1)N/N=C/c1ccccc1C(=O)O	-17.7	-5.9	-3.6	-2.8	1.0	-9.1	x	x
